HT1080 IDH1KD tx – qHTS for induction of synthetic lethality in tumor cells producing 2HG: qHTS for the HT-1080-IDH1KD cell line; AID 686971, 2013; HT-1080 IDH1 knockdown viability, ATP luminescence, 48 h; Potency, µM (highest dose often 46.1 µM), for the others: top-dose activity, negative = toxicity, usual class: cytotoxic; actives 2% (n = 360,000);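 note: potency is the fitted concentration of half-maximal effect; 0% = DMSO wells and -100% = cell-free medium wells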
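After a 2 h attachment period, IDH1KD HT-1080 cells took pin-transferred compound for 48 h at 37 °C; ATP-based luminescence after 10 min room-temperature reagent incubation reported viability.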
DT40 TDP1 no CPT – qHTS for Inhibitors of human tyrosyl-DNA phosphodiesterase 1 (TDP1): qHTS in cells in absence of CPT | DT40 Tdp1-/- hTDP1 cells, no CPT, ATP luminescence, 48 h | Potency, µM (series often up to 46.2 µM), inactives show at the highest dose activity change, negative = growth inhibition, actives largely listed as inhibitors | actives 15% (n = 420,000) | AID 686978, 2013; note: potency is the fitted concentration of half-maximal effect; nearly all actives have a fitted effect of over 55% in size
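Growth kinetics read by CellTiter-Glo luminescence after ≥48 hr at 37 °C. Cells: DT40 Tdp1-/- stably carrying human TDP1, 400 per well, compound exposure in the absence of CPT (DMSO vehicle).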
DT40 TDP1 CPT – qHTS for Inhibitors of human tyrosyl-DNA phosphodiesterase 1 (TDP1): qHTS in cells in presence of CPT | chicken DT40 Tdp1-/-;hTDP1 cells + 20 nM CPT, ATP luminescence, 48 h | actives 12% (n = 420,000) | Potency, µM (series often up to 46.2 µM), for inactives: top-dose activity change, negative = growth inhibition, hits mostly inhibitors; note: potency is the fitted concentration of half-maximal effect; nearly all actives have a fitted effect of over 55% in size
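Chicken DT40 Tdp1-/- cells stably complemented with human TDP1 were seeded at 400 cells/well in medium containing 20 nM camptothecin, exposed to pin-transferred compounds, and grown at 37 °C for at least 48 hr. Viability was read as ATP luminescence.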
HT1080-NT tox – qHTS for induction of synthetic lethality in tumor cells producing 2HG: qHTS for the HT-1080-NT fibrosarcoma cell line; HT-1080-NT fibrosarcoma viability, CellTiter-Glo ATP luminescence, 48 h; Potency, µM (highest dose often 46.1 µM), for the others: at the top dose activity, negative = less viability, most hits filed as cytotoxic; actives 1.6% (n = 360,000);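 note: NT is the 2HG producing partner of a matched IDH1 knockdown line; potency is the fitted concentration of half-maximal effect; 0% = DMSO-treated cells and -100% = media-only wells without cells; nearly all actives have a fitted effect of over 55% in size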
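A 48-hour cytotoxicity screen used HT-1080-NT cells plated 2 hours before compound delivery. ATP-based CellTiter-Glo luminescence measured viability, normalized to DMSO and no-cell controls.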
IL1B secr inh – qHTS for Inhibitors of Inflammasome Signaling: IL-1-beta AlphaLISA Primary Screen | AID 743279, 2014 | actives 4.7% (n = 360,000) | activity change, % at 57.5 µM | THP-1 LPS/ATP IL-1B secretion, AlphaLISA, 16 h; stronger effect = lower value; in the data active = activity change below about -50%; inconclusive = mostly about -30% to -49%
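THP-1 cells pretreated 1 hr with compounds (up to 57.5 uM final), then stimulated with LPS (250 ng/mL final) plus ATP (1.25 mM final); secreted IL-1B measured by AlphaLISA after 16 hr, decreased signal indicating inhibition.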
* = called active by the depositor; u = inconclusive; x = no result shown; [ ] = remark or other dose. In the library only some 19% were active in any assay of this set; here they are far more common. Unless noted, calls come from the whole dose curve; as a rule, active = well fitted curve in the direction sought with a large enough effect; inconclusive = small, poorly fitted or top-dose-only effect, or another doubt; inactive = no such curve, though single readings can be large; an effect the other way counts as inactive or inconclusive. Unless noted, % is set by controls: 0 for no effect and ±100 for the full control effect.

SMILES | HT1080 IDH1KD tx | DT40 TDP1 no CPT | DT40 TDP1 CPT | HT1080-NT tox | IL1B secr inh
O=C(Nc1cccc(-c2nc3cccnc3s2)c1)c1cccnc1Cl | -2% | u | u | -3% | -3
O=C(Nc1cccc(S(=O)(=O)N2CCOCC2)c1)C1CCCN(C(=O)c2ccc(Cl)cc2)C1 (stereo not drawn) | -21% | u | u | -6% | 9
CC(C)Oc1cc(C(=O)NC2CCCCC2)c2ccccc2n1 | -1% | u | u | 2% | -17
COc1ccc(N/C(=C/[N+](=O)[O-])SC)cc1 | -21% | -10% | 5% | u | -57*
COc1cc(-c2noc(C)c2C#CC2(O)CCCCC2)cc(OC)c1OC | -24% | 21µM* | u | -11% | u
COc1ccc(C(=O)Cn2nnc(-c3ccccc3NC(=O)C3CCCCC3)n2)cc1 | -2% | u | 23µM* | 0% | 19
CCN(C(=O)c1ccc2c(Cl)c3c(nc2c1)CCC3)c1ccc(C)c(C)c1 | u | 21µM* | 21µM* | u | -81*
Cn1c(=O)c(-c2cc(Br)ccc2N)nc2ccccc21 | -11% | u | -23% | -19% | -14
CCCCCCN=C1CC(C)(C)CC(=O)/C1=C(/O)CCC | -1% | 16µM* | u | 1% | u
C=CCC[C@H](Cc1ccc(F)cc1)C(=O)OC[C@@H](Cc1c[nH]c2ccccc12)NC(=O)[C@H](CC=C)CC(=O)N(CCO)Cc1ccccc1 | u | u | 18µM* | u | u
COc1cc(C=NCc2ccccc2)ccc1O | -3% | -20% | -3% | -6% | 8
Cc1nc(NCc2ccco2)c2c3c(sc2n1)CCC3 | u | 13µM* | 13µM* | u | -80*
Cc1cc2nc(-c3ccccc3)c(Cc3ccccc3)n2c(C)c1Br | -16% | u | 23µM* | u | -4
O=C(N/N=C1/C(=O)c2cccc3cccc1c23)c1ccc(Cl)cc1 | -2% | 4.6µM* | 4.1µM* | 6% | 0
CC(C)Oc1ccc(CNC(=O)C(C)n2ccc3cc(S(=O)(=O)N4CCCCCC4)ccc32)cc1 (stereo not drawn) | x | 21µM* | u | x | x
C[C@@H](O)CNC(=O)c1[nH]cnc1C(=O)Nc1ccc(CNC(=O)OC(C)(C)C)cc1 | -7% | u | u | -7% | 0
CCOc1ccc2nc(NC(=S)N(C)C)sc2c1 | -1% | 1.2µM* | 1.3µM* | 8% | -14
Cc1cccc(NC(=O)NNC(=O)c2cc(-c3ccccc3Cl)nc3ccccc23)c1 | u | u | u | u | -14
COc1ccccc1CNC(=O)CS(=O)(=O)c1ccccc1 | 3% | 4% | 9% | 5% | 12
COc1cccc(CSc2nc3n(n2)C(CC(C)C)C(C(=O)Nc2ccccc2OC)=C(C)N3)c1 (stereo not drawn) | x | 13µM* | 18µM* | x | x
COc1cccc(-c2nc(S(=O)(=O)c3ccccc3)c(N3CCCCC3)o2)c1 | x | 16µM* | u | x | x
Cc1c(C(=O)Nc2ccc(S(=O)(=O)N(C)C3CCN(C)CC3)cc2)oc2ccccc12 | -11% | 18µM* | 21µM* | -10% | -52*
OC(CN1c2ccccc2Sc2ccccc21)Cn1nnc2ccccc21 (stereo not drawn) | u | 21µM* | u | -16% | u
Cc1ccc(C(=O)N2CCC(Cc3ccccc3)CC2)cc1[N+](=O)[O-] | -16% | u | u | -10% | -30
O=C(CN1CCC(O)(c2cccc(F)c2)CC1)NCCc1c[nH]c2ccccc12 | -4% | u | u | -6% | -11
SMILES | HT1080 IDH1KD tx | DT40 TDP1 no CPT | DT40 TDP1 CPT | HT1080-NT tox | IL1B secr inh
O=C(Nc1cccc(C(F)(F)F)c1)Oc1ccc(Cl)c2cccnc12 | 15µM* | 18µM* | 23µM* | 16µM* | -102*
COc1cccc(/C=C/C(=O)OCC(=O)NCC2CCCCC2)c1OC | 15% | 15% | -17% | -6%[9.24 µM] | 9
COCCNC(=O)/C(C#N)=C/c1c(N2CCCCCC2)nc2c(C)cccn2c1=O | -8% | 15µM* | u | 9% | -21
CCOc1ccccc1NC(=O)c1cccc2ccccc12 | -5% | u | u | -13% | -14
Clc1cccc(CSc2ncnc3c2ncn3C2CCCCO2)c1 (stereo not drawn) | -19% | 16µM* | u | -7% | -24
COc1ccc(OC)c(NC(=O)CC2Oc3ccccc3NC2=O)c1 (stereo not drawn) | 6% | -28% | -3% | 7% | 19
C[C@@H](CO)NC(=O)c1[nH]cnc1C(=O)Nc1ccc(CNC(=O)OC(C)(C)C)cc1 | -3% | 12µM* | 23µM* | 3% | -4
CCCN1CCN(CCCNC(=O)c2ccc3c(c2)sc2nc(-c4ccc(C)cc4)cn23)CC1 | x | 1.2µM* | 1.3µM* | x | x
CCn1nc(C)c(CNC(=O)CCc2nnc(Cc3c[nH]c4ccccc34)o2)c1C | 12% | -24% | -28% | 2% | 54
C=C(C)CNC(=S)N=Nc1c(O)[nH]c2ccc([N+](=O)[O-])cc12 | -17% | 4.6µM* | 4.1µM* | -2% | 12
CCc1n[nH]c(=S)n1/N=C/c1cc(OC)cc([N+](=O)[O-])c1O | -2% | -23% | 9% | -7% | -10
COC(=O)CSC1=NS(=O)(=O)c2ccccc21 | u | 2.3µM* | 1.5µM* | -1% | u
O=C(CSc1nc(C2CC2)nc2ccccc12)N1c2ccccc2Sc2ccc(C(F)(F)F)cc21 | -10% | 23µM* | 8.2µM* | -3% | u
CN(C)CCN(C(=O)c1cccs1)c1nc2cc3c(cc2s1)OCCO3 | 0% | 23µM* | u | -7% | -11
CN(C)c1ccc(-c2nc(N(C)C)c3ccccc3n2)cc1 | x | 23µM* | u | x | x
O=C1/C(=C\c2cccc([N+](=O)[O-])c2O)SC(=S)N1Cc1ccccc1 | 0% | 9.2µM* | 18µM* | -17% | 36
CC1CCN(S(=O)(=O)c2ccc(NC(=O)C3CC3)cc2)CC1 | 0% | -23% | u | -18% | 17
O=C(/C=C/c1ccco1)NC(=S)NNC(=O)c1ccco1 | u | 21µM* | 16µM* | u | 73

Compound activity deposited in PubChem by National Center for Advancing Translational Sciences (NCATS).
